Records with an inconclusive call do not appear. The source made the active and inactive calls. How the source made its calls: active means hit-call score of the fitted dose curve at least 0.9, where 1 is the maximum; inconclusive means response in the unintended direction; inactive means score below 0.9.
Molecular target: human CYP4F12, CYP4F12 (gene 66002) (UniProt Q9HCS2)
Test: NVS_ADME_hCYP4F12: NovaScreen (NVS) CYP450-related Enzyme Activity (ADME) Assay for human CYP4F12 (AID 2283111)
Experimental: NVS_ADME_hCYP4F12 is a biochemical, single-readout assay that uses extracted gene-proteins in a cell-free assay. Measurements were taken 0.5 hour after chemical dosing in a 384-well plate.NVS_ADME_hCYP4F12 is one of one assay component(s) measured or calculated from the NVS_ADME_hCYP4F12 assay. It is designed to make measurements of enzyme activity, a form of enzyme reporter, as detected with fluorescence intensity signals by Fluorescence technology.Data from the assay component NVS_ADME_hCYP4F12 was analyzed into 1 assay endpoint. This assay endpoint, NVS_ADME_hCYP4F12, was analyzed in the positive analysis fitting direction relative to Acetonitrile as the negative control and baseline of activity. Using a type of enzyme reporter, loss-of-signal activity can be used to understand changes in the enzymatic activity as they relate to the gene CYP4F12. Furthermore, this assay endpoint can be referred to as a primary readout, because this assay has produced multiple assay endpoints where this one serves a enzymatic activity function. To generalize the intended target to other relatable targets, this assay endpoint is annotated to the cyp intended target family, where the subfamily is xenobiotic metabolism.
Binding assays used specific radioligands (tritiated, iodinated) with non-radioactive competitive displacement ligands in agonist or antagonist protocols (as indicated) and various reference compounds and inhibitors to titrate specific binding to receptors and transporters. Most enzyme assays (CYPs, kinases, phosphatases, proteases, HDACs) used recombinant protein and specific substrates (fluorescence mostly, some colorimetric and radioactive) and inhibitors, followed by a biochemical separation of substrate and product. All assays for the biochemical HTS were initially run in duplicate at a single concentration (10 uM for CYP450 assays and 25 uM for all others). […] Each assay was run with positive and negative controls, and concurrent controls on every plate. The follow-up (secondary) screen tested active chemical-pairs in concentration series, as well as a few additional assays not tested in the primary screen, some selected negative inactives, and several cases re-run in the concentration series for confirmatory purposes.

human CYP4F12, CYP4F12 (gene 66002), sequence (Q9HCS2 whole entry, looked up): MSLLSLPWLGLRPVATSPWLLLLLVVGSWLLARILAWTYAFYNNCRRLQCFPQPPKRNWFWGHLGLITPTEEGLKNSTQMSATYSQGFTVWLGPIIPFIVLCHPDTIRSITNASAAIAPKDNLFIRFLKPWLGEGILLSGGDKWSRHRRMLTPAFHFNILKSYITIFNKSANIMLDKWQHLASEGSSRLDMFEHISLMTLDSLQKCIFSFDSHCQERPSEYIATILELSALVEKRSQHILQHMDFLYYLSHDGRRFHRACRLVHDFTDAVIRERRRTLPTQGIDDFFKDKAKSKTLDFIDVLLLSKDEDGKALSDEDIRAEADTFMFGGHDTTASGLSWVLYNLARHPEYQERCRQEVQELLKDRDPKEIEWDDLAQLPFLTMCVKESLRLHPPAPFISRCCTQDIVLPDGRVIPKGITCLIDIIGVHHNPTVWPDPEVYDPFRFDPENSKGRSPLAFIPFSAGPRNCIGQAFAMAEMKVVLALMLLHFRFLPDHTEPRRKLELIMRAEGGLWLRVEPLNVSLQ

| Compound | AC50 | outcome |
| --- | --- | --- |
| Cc1ccccc1Cl | 7.95 µM (active) | – |
| CC(C)(c1ccc(O)cc1)c1ccc(O)cc1 | 4.07 µM (active) | – |
| CCOC(N)=O | – | inactive |
| CC(C)NCC(O)c1ccc(O)c(O)c1 (centres undefined) | 2.13 µM (active) | – |
| O=C1NC(=O)C(c2ccccc2)(c2ccccc2)N1 | – | inactive |
| Cc1nc(-c2ccc3c(c2)CCN(CCC2CCC(NC(=O)/C=C/c4ccc(F)cc4)CC2)CC3)no1 (centres undefined) | – | inactive |
| Oc1ccc(C(c2ccc(O)cc2)C(Cl)(Cl)Cl)cc1 | 0.615 µM (active) | – |
| CN1CCC[C@H]1c1cccnc1 | – | inactive |
| CCCCCCCCCC(=O)O | 2.83 µM (active) | – |
| CCN(CC)CCNc1ccc(CNC=O)c2sc3ccc(OC)cc3c(=O)c12 | 1.41 µM (active) | – |
| C[C@]12CC[C@@H]3c4ccc(O)cc4CC[C@H]3[C@@H]1CC[C@@H]2O | – | inactive |
| Nc1nc(Cl)nc2c1ncn2[C@H]1C[C@H](O)[C@@H](CO)O1 | – | inactive |
| CC(=O)[C@H]1CC[C@H]2[C@@H]3CCC4=CC(=O)CC[C@]4(C)[C@H]3CC[C@]12C | – | inactive |
| CCc1ccc(O)c(C(C)(C)C)c1 | – | inactive |
| Cc1occc1C(=O)Nc1ccc(C(=O)N2CCC(F)(F)/C(=C\C(=O)N3CCC(N4CCCCC4)CC3)c3ccccc32)cc1 | 1.24 µM (active) | – |
| CNC(=O)[C@H]1O[C@@H](n2cnc3c(NCc4cc(Cl)ccc4OCc4cc(C)no4)ncnc32)[C@H](O)[C@@H]1N | – | inactive |
| CN(C)C(=O)NC1(c2ccccc2)CCN(CC[C@@]2(c3ccc(F)c(F)c3)CN(C(=O)c3ccccc3)CCO2)CC1 | – | inactive |
| CC1(C)C(=O)N(Br)C(=O)N1Br | 2.18 µM (active) | – |
| CC1=CC(=O)/C(=C(/C)O)C(=O)O1 | 1.52 µM (active) | – |
| CCCCCCCC(=O)O | 4.61 µM (active) | – |
| O=C=NCCCCCCN=C=O | 0.884 µM (active) | – |
| CC(C)CCCCCCc1ccc(O)cc1 | – | inactive |
| CSc1ccc(Oc2ccc(S(N)(=O)=O)cc2CN(C)C)cc1C | 8.72 µM (active) | – |
| NC(=O)c1nc(-c2cccc(-c3cc(F)ccc3OCC(F)(F)C(F)(F)F)c2)n[nH]1 | – | inactive |
| CCCCC(CC)COC(=O)c1ccccc1C(=O)O (centres undefined) | – | inactive |
| S=C(S)NCCNC(=S)S.[Mn+2].[S-]C([S-])=NCCN=C([S-])[S-].[Zn+2] | – | inactive |
| COC(=O)CCC(=O)OC | – | inactive |
| CC[C@H](C)C(=O)O[C@H]1C[C@@H](C)C=C2C=C[C@H](C)[C@H](CC[C@@H]3C[C@@H](O)CC(=O)O3)[C@H]21 | – | inactive |
| COc1cccc([C@H](O)C2CCN(CCc3ccc(F)cc3)CC2)c1OC | 0.441 µM (active) | – |

Reference: PubChem BioAssay (EPA / NIEHS)
